The nature of experiment [1]: antimalarial activity against Dd2 strain (AID 2302;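 active = growth inhibition above 50% at the single 2 µM test dose, taken to imply half-maximal potency below 2 µM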;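 also: 0% = DMSO untreated growth and 100% = chloroquine plus artemisinin killed control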). The following applies: P. falciparum Dd2 in RBCs, LDH growth readout, 72 h; at 2 µM; hits give high values.
A short description of experiment [2]: human hepatoma cell viability loss – ATP luminescence, cytotoxicity control for P. falciparum antimalarial project, primary screen (AID 2303;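 active = inhibition above 50%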;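 also: 0% = DMSO wells and 100% = digitonin-killed cells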). The following applies: HepG2 viability, 24-48 h, at 10 µM, hits give high values.
Experiment [3] concerns the target L-lactate dehydrogenase (Plasmodium falciparum (isolate CDC / Honduras)) (UniProt Q27743). Put plainly: PfLDH activity inhibition – cell lysate, 3D7 strain, counter-screen for P. falciparum growth inhibition project (AID 2304).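 Also: 0% = vehicle and 100% = reference inhibitor.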 The note with it: P. falciparum 3D7 crude extract, LDH APAD/NBT absorbance; at 2 µM; hits give high values.
Experiment [4] can be described thus: inhibition of 3D7 malaria parasite growth – strain 3D7 (AID 2306).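 Also: 0% = DMSO wells and 100% = chloroquine plus artemisinin control wells.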 The note with it: P. falciparum 3D7 erythrocytic growth, LDH absorbance, 72 h; at 2 µM; hits give high values.
In experiment [5] the target is Calcium-dependent protein kinase 1 (Plasmodium falciparum (isolate 3D7)) (UniProt P62344). Put plainly: PfCDPK1 kinase inhibitors, biochemical, TCAMS library (AID 1159585; cut-off not given, nearly all actives have IC50 up to about 0.98 µM;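 also: inhibitors leave more ATP so luminescence rises with inhibition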). The following applies: recombinant PfCDPK1, Kinase-Glo ATP depletion luminescence. (In Kinase-Glo more light means more ATP remaining.)
The target in experiment [6] is Plasmodium falciparum protein kinase 6 (PK6, PF3D7_1337100) (UniProt Q8IDW1). Put plainly: PfPK6 kinase inhibitors, biochemical, TCAMS library (AID 1159586). The following applies: recombinant PfPK6, Kinase-Glo ATP depletion luminescence.
In experiment [7] the target is Protein kinase 7 (PK7), Plasmodium falciparum 3D7 (PF3D7_0213400) (UniProt Q7YTF7). Put plainly: inhibition of Plasmodium PK7 catalytic activity – biochemical, TCAMS antimalarial set, Kinase-Glo luminescence (AID 1159587). The following applies: recombinant PfPK7, Kinase-Glo ATP depletion luminescence.
In experiment [8] the target is Calcium-dependent protein kinase 4 (Plasmodium falciparum (isolate 3D7)) (UniProt Q8IBS5). Put plainly: PfCDPK4 kinase inhibitors, biochemical, TCAMS library (AID 1159588; cut-off not given, nearly all actives have IC50 up to about 0.91 µM). The note with it: recombinant PfCDPK4, Kinase-Glo ATP depletion luminescence.

Unmarked numbers belong to inactive results. For some assays here: Potency and affinity values are given separately. Active and inactive are the calls of the source. Unless noted, no rule for the calls is given here.

The inhibition is the change of the read-out against control, counted positive when it falls.

Calcium-dependent protein kinase 1 (Plasmodium falciparum (isolate 3D7)), sequence (P62344 whole entry, looked up): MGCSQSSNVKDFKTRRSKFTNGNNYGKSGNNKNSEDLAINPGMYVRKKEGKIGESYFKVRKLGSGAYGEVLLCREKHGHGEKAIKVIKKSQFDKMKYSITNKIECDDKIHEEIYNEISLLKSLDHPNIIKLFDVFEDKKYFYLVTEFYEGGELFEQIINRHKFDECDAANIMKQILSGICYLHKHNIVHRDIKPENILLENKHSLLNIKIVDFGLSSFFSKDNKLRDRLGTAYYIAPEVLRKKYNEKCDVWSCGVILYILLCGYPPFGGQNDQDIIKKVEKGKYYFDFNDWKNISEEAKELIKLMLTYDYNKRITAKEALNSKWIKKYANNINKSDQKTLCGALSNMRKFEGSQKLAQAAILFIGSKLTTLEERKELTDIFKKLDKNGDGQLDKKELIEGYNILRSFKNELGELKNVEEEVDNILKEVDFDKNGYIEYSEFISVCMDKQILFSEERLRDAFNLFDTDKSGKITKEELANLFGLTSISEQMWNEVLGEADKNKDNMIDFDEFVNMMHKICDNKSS
Calcium-dependent protein kinase 4 (Plasmodium falciparum (isolate 3D7)), sequence (Q8IBS5 whole entry, looked up): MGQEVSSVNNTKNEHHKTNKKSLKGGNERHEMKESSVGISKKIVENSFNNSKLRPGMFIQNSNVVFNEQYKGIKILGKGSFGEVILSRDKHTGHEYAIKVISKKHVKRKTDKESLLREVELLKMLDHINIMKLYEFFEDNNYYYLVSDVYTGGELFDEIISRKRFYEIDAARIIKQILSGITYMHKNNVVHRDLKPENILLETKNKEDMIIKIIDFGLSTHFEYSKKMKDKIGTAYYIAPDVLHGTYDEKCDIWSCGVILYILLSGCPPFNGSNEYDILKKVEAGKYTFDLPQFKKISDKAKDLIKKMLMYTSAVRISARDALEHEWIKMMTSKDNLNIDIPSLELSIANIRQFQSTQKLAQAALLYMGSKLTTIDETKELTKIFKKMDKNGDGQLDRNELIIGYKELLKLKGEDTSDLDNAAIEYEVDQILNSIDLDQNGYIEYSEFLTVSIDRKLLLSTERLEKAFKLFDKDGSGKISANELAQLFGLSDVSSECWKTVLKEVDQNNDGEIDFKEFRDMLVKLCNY
Plasmodium falciparum protein kinase 6 (PK6, PF3D7_1337100), sequence (Q8IDW1 1-305): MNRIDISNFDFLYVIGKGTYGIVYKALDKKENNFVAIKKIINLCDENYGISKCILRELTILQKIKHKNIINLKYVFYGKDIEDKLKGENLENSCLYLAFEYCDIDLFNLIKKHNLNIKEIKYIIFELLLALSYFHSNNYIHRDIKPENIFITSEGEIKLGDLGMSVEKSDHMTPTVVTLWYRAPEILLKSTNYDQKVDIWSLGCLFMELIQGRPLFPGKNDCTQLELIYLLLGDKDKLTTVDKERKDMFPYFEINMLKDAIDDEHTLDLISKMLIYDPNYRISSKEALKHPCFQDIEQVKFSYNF
Protein kinase 7 (PK7), Plasmodium falciparum 3D7 (PF3D7_0213400), sequence (Q7YTF7 1-343): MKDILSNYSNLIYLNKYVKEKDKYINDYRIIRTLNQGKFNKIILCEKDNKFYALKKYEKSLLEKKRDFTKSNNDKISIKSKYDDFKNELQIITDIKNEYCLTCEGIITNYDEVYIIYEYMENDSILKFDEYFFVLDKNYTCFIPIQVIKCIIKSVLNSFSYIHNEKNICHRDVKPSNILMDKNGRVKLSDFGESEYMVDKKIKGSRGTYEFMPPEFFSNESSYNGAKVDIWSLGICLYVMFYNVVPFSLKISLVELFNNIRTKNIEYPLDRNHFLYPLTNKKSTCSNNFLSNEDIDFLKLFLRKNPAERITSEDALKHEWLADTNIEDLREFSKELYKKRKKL
L-lactate dehydrogenase (Plasmodium falciparum (isolate CDC / Honduras)), sequence (Q27743 whole entry, looked up): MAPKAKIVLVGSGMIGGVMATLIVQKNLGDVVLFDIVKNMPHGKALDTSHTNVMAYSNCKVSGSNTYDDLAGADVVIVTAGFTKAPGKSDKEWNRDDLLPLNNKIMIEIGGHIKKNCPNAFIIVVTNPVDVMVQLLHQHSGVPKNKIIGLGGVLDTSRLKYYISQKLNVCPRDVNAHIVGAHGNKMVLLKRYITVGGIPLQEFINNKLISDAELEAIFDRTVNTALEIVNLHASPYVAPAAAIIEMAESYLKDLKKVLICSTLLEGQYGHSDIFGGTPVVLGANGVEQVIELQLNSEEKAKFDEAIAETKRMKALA

As for `NC(N)=NN=Cc1c2ccccc2c(Cl)c2cc(Cl)ccc12`, the figures for the growth inhibition in experiment [1] and in experiment [4] were 28% and 97% (active), respectively. Besides, the inhibition in experiment [2] was 26%; in experiment [3] it was -3%. The outcome in experiment [5], in experiment [6], in experiment [7] and in experiment [8] was inactive.
As for `FC(F)(F)c1ccc2nc(-c3ccc(-c4ccc(CNCc5ccccc5)cc4)cc3)[nH]c2c1`, the growth inhibition is 96% (active) in experiment [1] and 101% (active) in experiment [4]. The inhibition in experiment [2] was 22%; in experiment [3], -5%. For the same molecule, the result in experiment [5], in experiment [6], in experiment [7] and in experiment [8] was inactive.
Turning to `O=C(N[C@@H](Cc1ccccc1)C(=O)NCCN1CCCC1)c1ccc(O)c(-c2ccc(Cl)c(Cl)c2)c1`, the growth inhibition is 46% in experiment [1] and 95% (active) in experiment [4]. Also, the inhibition in experiment [2] is 8%; in experiment [3], -2%. Also, the outcome in experiment [5], in experiment [6], in experiment [7] and in experiment [8] was inactive.
Regarding `O=C1CSc2ccc(CNC3CCN(CCc4c(F)cnc5ccc(F)cc45)CC3)nc2N1`, the growth inhibition was 16% in experiment [1] and 97% (active) in experiment [4]. In addition, the inhibition was 13% in experiment [2] and 1% in experiment [3]. For the same molecule, the result in experiment [5], in experiment [6], in experiment [7] and in experiment [8] was inactive.
`O=C(c1cc2ccccc2o1)N1CCc2cc3nccc(N4CCN5CCC[C@H]5C4)c3cc21`: the values for the growth inhibition in experiment [1] and in experiment [4] were 101% (active) and 99% (active), respectively. Besides, the inhibition was 62% (active) in experiment [2] and 2% in experiment [3]. The result in experiment [5], in experiment [6], in experiment [7] and in experiment [8] was inactive.
On to `O=C(NC1CCCCC1)C(c1cccs1)N(CCc1ccccc1)C(=O)c1ccco1` (configuration not stated), for which the growth inhibition in experiment [1] is 63% (active); in experiment [4] it was 92% (active). In addition, the inhibition was -10% in experiment [2] and -1% in experiment [3]. Besides, the result in experiment [5], in experiment [6], in experiment [7] and in experiment [8] was inactive.
Consider `COc1ccc(NC(=O)NCC2CCCN(CCCCCNC(=O)/C=C/c3ccc(Cl)c(Cl)c3)C2)c(OC)c1` (configuration not stated), for which the growth inhibition in experiment [1] was -2%; in experiment [4], 95% (active). Also, the results for the inhibition in experiment [2] and in experiment [3] were 8% and -6%, respectively. The result in experiment [5], in experiment [6], in experiment [7] and in experiment [8] was inactive.
In the case of `Cc1cc(N(C)C)nc(Nc2ccc(NC(=O)CCc3ccccc3)cc2)n1`, the growth inhibition is 84% (active) in experiment [1] and 100% (active) in experiment [4]. In addition, the inhibition in experiment [2] is 20%; in experiment [3], 1%. In addition, the outcome in experiment [5], in experiment [6], in experiment [7] and in experiment [8] was inactive.
Turning to `Cc1ccc(-c2[nH]n3c(=O)c4c(nc3c2C)CCCC4)cc1`, the growth inhibition in experiment [1] is 87% (active); in experiment [4], 97% (active). Besides, the inhibition in experiment [2] is 16%; in experiment [3], -1%. Also, the outcome in experiment [5], in experiment [6], in experiment [7] and in experiment [8] was inactive.
Consider `CC(C)(C)Oc1ccc(NC(=O)c2ccccc2O)cc1`, for which the growth inhibition was 67% (active) in experiment [1] and 86% (active) in experiment [4]. In addition, the inhibition in experiment [2] was 4%; in experiment [3], -6%. The outcome in experiment [5], in experiment [6], in experiment [7] and in experiment [8] was inactive.
As for `COc1ccccc1N1CCN(CCCCNC(=O)c2ccc(NC(=O)c3ccc(OC(F)(F)F)cc3)cc2)CC1`, the growth inhibition in experiment [1] is 39%; in experiment [4], 100% (active). The inhibition was 29% in experiment [2] and -6% in experiment [3]. Further, the result in experiment [5], in experiment [6], in experiment [7] and in experiment [8] was inactive.
For `Cc1ccc(Nc2nc(C)cc(NC3CCN(C)CC3)n2)cc1`, the figures for the growth inhibition in experiment [1] and in experiment [4] were 21% and 100% (active), respectively. Moreover, the figures for the inhibition in experiment [2] and in experiment [3] were 14% and 2%, respectively. In addition, the outcome in experiment [5], in experiment [6], in experiment [7] and in experiment [8] was inactive.
As for `COC(=O)Cn1c2ccccc2c2c(N)c(C(=O)OC)c(C)nc21`, the growth inhibition in experiment [1] was 1%; in experiment [4] it was 93% (active). Besides, the inhibition in experiment [2] is 0%; in experiment [3], 4%. The result in experiment [5], in experiment [6], in experiment [7] and in experiment [8] was inactive.
With `O=C(Nc1ccc2c(c1)CCC2)N[C@H]1CCN(Cc2ccc(OCCCN3CCCCC3)cc2)C1`, the growth inhibition was -2% in experiment [1] and 96% (active) in experiment [4]. In addition, the inhibition is 9% in experiment [2] and -2% in experiment [3]. Moreover, the result in experiment [5], in experiment [6], in experiment [7] and in experiment [8] was inactive.
Take `CC(C)CCN1CCC(Oc2ccc(NC(=O)c3cccs3)cc2Cl)C1` (configuration not stated): the growth inhibition in experiment [1] was 93% (active); in experiment [4], 94% (active). For the same molecule, the inhibition in experiment [2] was 17%; in experiment [3], 2%. Also, the outcome in experiment [5], in experiment [6], in experiment [7] and in experiment [8] was inactive.
For the molecule `Oc1cccc(/C=N/Nc2ccnc3cc(Cl)ccc23)c1`, the figures for the growth inhibition in experiment [1] and in experiment [4] were 95% (active) and 104% (active), respectively. Also, the inhibition was -9% in experiment [2] and 0% in experiment [3]. Further, the result in experiment [5], in experiment [6], in experiment [7] and in experiment [8] was inactive.
`C=C[C@H]1CN(CCCCCCC)CC[C@H]1CCNc1ccnc2ccc(OC)cc12`: the growth inhibition is 81% (active) in experiment [1] and 95% (active) in experiment [4]. For the same molecule, the results for the inhibition in experiment [2] and in experiment [3] were 99% (active) and 7%, respectively. In addition, the result in experiment [5], in experiment [6], in experiment [7] and in experiment [8] was inactive.
With `COc1ccc(CCON2C(N)=NC(N)=NC2(C)C)cc1OC`, the growth inhibition in experiment [1] is 93% (active); in experiment [4], 96% (active). Further, the results for the inhibition in experiment [2] and in experiment [3] were 64% (active) and 2%, respectively. Moreover, the result in experiment [5], in experiment [6], in experiment [7] and in experiment [8] was inactive.
Consider `CC(=O)Nc1cccc(-c2cn(-c3ccc(OCc4cccc(F)c4)c(Cl)c3)c3ncncc23)c1`, for which the growth inhibition in experiment [1] was 66% (active); in experiment [4] it was 100% (active). Further, the inhibition was 7% in experiment [2] and -4% in experiment [3]. Besides, the outcome in experiment [5], in experiment [6], in experiment [7] and in experiment [8] was inactive.

The record behind these values is PubChem BioAssay.
